The list is not random: actives were taken first. Their share in the collection is about 6.3%.
MPTP block: mitochondrial permeability transition pore inhibitors, primary screen, biochemical, isolated mouse mitochondria, absorbance | inhibition, % at 10 µM | AID 602449, 2012 | 360,000 compounds, 1.4% hits | Ca2+ swelling absorbance, 30 min;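 active means inhibition of 50% or more, scaled per plate between neutral and stimulator controls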;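 further: 0% = DMSO wells given calcium and 100% = 1 mM EGTA wells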
TIM10 inh: growth inhibitors of isogenic TIM10 control yeast, primary screen, counter-screen for tim10-1 yeast inhibitor project, luminescence, uHTS; S. cerevisiae TIM10 strain growth, BacTiter-Glo luminescence, 24 h; 330,000 compounds, 1.4% hits; inhibition, % at 10 µM; AID 463195, 2010;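 active means inhibition of 40% or more at the single tested concentration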;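 further: wild-type TIM10 isogenic control strain grown at permissive 25 °C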
Mdm2 MdmX PPI: inhibitors of human Mdm2-MdmX association, primary screen, cell-based, luminescence, split luciferase, SaOS-2, uHTS; Protein Mdm4 (Homo sapiens) + E3 ubiquitin-protein ligase Mdm2 (Homo sapiens), …; SaOS-2 split-luciferase Mdm2/MdmX complementation; inhibition, % at 8 µM; 330,000 compounds, 3% hits;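 active means inhibition of at least 50% at 8 µM in the primary screen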
Target sequence (O15151 whole entry, looked up): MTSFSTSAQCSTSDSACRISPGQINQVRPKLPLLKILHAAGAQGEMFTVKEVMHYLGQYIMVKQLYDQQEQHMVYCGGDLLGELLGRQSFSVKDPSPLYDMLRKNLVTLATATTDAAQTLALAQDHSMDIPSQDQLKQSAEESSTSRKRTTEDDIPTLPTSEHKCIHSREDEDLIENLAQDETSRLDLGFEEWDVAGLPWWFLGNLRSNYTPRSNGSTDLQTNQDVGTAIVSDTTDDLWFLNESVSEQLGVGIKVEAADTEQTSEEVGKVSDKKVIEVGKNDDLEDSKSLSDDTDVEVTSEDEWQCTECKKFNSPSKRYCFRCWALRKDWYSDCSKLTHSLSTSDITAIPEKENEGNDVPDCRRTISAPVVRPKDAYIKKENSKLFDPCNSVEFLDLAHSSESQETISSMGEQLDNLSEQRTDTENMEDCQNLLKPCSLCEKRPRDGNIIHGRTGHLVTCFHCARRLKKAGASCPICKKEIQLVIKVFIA
Target sequence (Q00987 whole entry, looked up): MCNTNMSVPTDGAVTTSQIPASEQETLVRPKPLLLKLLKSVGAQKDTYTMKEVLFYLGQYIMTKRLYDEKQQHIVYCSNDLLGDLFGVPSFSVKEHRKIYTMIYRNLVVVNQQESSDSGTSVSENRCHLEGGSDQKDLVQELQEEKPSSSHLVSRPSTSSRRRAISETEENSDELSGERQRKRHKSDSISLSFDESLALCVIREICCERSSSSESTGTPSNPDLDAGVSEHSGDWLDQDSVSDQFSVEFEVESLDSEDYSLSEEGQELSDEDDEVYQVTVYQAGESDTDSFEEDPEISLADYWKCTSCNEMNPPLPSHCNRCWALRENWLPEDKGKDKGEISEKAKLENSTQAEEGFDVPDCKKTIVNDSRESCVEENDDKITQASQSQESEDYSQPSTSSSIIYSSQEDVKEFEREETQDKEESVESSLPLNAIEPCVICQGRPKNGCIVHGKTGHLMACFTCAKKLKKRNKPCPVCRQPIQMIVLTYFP
tim23-1 inh: growth inhibitors of tim23-1 mutant yeast, primary screen, luminescence, uHTS; S. cerevisiae tim23-1 growth, BacTiter-Glo luminescence, 24 h; inhibition, % at 20 µM; 330,000 compounds, 1.3% hits;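 active means growth inhibition of the mutant yeast at or above 50%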;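 further: temperature-sensitive mutant grown at 25 °C; plate controls were DMSO-treated mutant yeast for no effect and medium wells lacking yeast for full effect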
tim10-1 inh: growth inhibitors of tim10-1 mutant yeast, primary screen, luminescence, uHTS | AID 463190, 2010 | inhibition, % at 20 µM | S. cerevisiae tim10-1 ts strain growth, BacTiter-Glo, 24 h | 330,000 compounds, 2.2% hits;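 active means inhibition of at least 40%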;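 further: mutant grown at 25 °C; 0% = DMSO wells with yeast and 100% = wells holding no yeast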
Rh123 counter: fluorescence retest of MPTP screen hits in isolated mitochondria, single concentration | shares compounds with MPTP block | membrane potential, Rhodamine 123 fluorescence | inhibition, % at 10 µM | 5,000 compounds, 78% hits | AID 624504, 2012; in the data active means inhibition above about 22%;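 further: 0% = DMSO vehicle and 100% = positive control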
MPTP abs DR: mitochondrial permeability transition pore inhibitors, dose response, biochemical, absorbance, uHTS hits | shares compounds with MPTP block | isolated mitochondria swelling | IC50, µM | 780 compounds, 58% hits | AID 651561, 2012; in the data active means IC50 below about 20 µM
MPTP cs DR: fluorescent counter-screen in isolated mitochondria, dose response, counter-screen for MPTP inhibitor project, biochemical, fluorescence, uHTS hits; 780 compounds, 49% hits; shares compounds with MPTP block; IC50, µM; AID 651564, 2012; isolated mitochondria counterscreen, fluorescence read-out; in the data active means IC50 below about 80 µM
* hit, by the source's call; / = no result shown.

SMILES	MPTP block	TIM10 inh	Mdm2 MdmX PPI	tim23-1 inh	tim10-1 inh	Rh123 counter	others
CC1(C)CC(=O)C2=C(C1)NC1=C(C(=O)c3ccccc31)C2c1ccccc1 (configuration not stated)	34	15	0	21	16	/
Cc1ccc2nc(N(CCN(C)C)C(=O)/C=C/c3cccs3)sc2c1	99*	25	32	27	36	-17	MPTP abs DR=7.5*;MPTP cs DR=>80
O=S(=O)(Nc1ccc(Cl)cc1NS(=O)(=O)c1ccccc1)c1ccccc1	89*	/	/	/	/	65*
CCC(Sc1nc(C)cc(=O)[nH]1)C(=O)Nc1sc2c(c1C#N)CCCC2 (configuration not stated)	58*	18	-24	18	13	69*
CC1CCc2c(sc(NC(=O)C3=COCCO3)c2C(N)=O)C1 (configuration not stated)	0	16	-152	21	13	/
Cc1ccc(-c2cc(-c3n[nH]c(=S)o3)c3ccccc3n2)cc1	94*	/	/	/	/	64*
CC(C)COc1ccc(-c2nn(-c3ccccc3)cc2CO)cc1	0	16	-58	41	20	/
COc1cccc(Nc2nc3ccccc3nc2NS(=O)(=O)c2cccs2)c1	58*	10	41	7	19	71*
Cc1nccn1-c1ccc(NC(=O)[C@H]2O[C@@H](n3ccc(N)nc3=O)[C@H](O)[C@@H]2O)cc1	0	/	/	/	/	/
CCOC(=O)c1ccc(NC(=S)NCCC2=CCCCC2)cc1	77*	23	22	0	8	86*
S=C(Nc1ccccc1Cl)NC1CCCCCC1	0	26	0	37	-5	/
Cc1ccc(O)c(O)c1	/	-10	32	12	9	/
CCN1C(=O)[C@H]2[C@@H](c3ccc(C)cc3)N3C(=O)N(c4ccc(C(F)(F)F)cc4)C(=O)[C@@]3(CC(C)C)[C@H]2C1=O	94*	-10	44	-12	-3	98*
CCn1ccnc1CN1CCc2c([nH]c3ccccc23)C1CC(C)C (configuration not stated)	0	3	14	23	9	/
O=C(Nc1nc(=S)ss1)c1ccc(Cl)cc1Cl	88*	/	/	/	/	64*
O=C(Nc1ccc(Cl)cc1)Nc1ccccc1CC[N+](=O)[O-]	83*	25	-15	9	19	85*
O=C(COc1ccc([N+](=O)[O-])cc1)NNC(=O)Nc1ccc([N+](=O)[O-])cc1	67*	-3	38	7	2	96*
Cc1c(O)ccc(/C(Cc2ccc3ccccc3n2)=N\O)c1O	73*	26	-35	10	17	35*
CC(O)(c1cccnc1)c1nc(-c2ccc(S(C)(=O)=O)cc2)cs1 (configuration not stated)	-2	/	/	/	/	/
COc1ccc(Cl)c(N2CCN(CCCNC(=O)Nc3ccc(C)cc3)CC2)c1	80*	14	11	20	21	-9	MPTP abs DR=9.4*;MPTP cs DR=37*
O=c1cc(-c2ccc([N+](=O)[O-])cc2)nc2cc(-c3ccc(F)cc3)[nH]n12	89*	-2	-20	2	6	-10	MPTP abs DR=>100;MPTP cs DR=28*
CCc1cccc(C)c1NC(=O)CSc1nnc(-c2cc3cc(Br)ccc3o2)n1CC	92*	19	15	21	20	84*
Cc1nc(C)c(C(=O)OCC(=O)N(C)c2ccccc2)s1	0	-2	13	28	26	/
COC(=O)c1ccc(N2C(c3ccsc3)=Cc3cc4c(cc3C2CC(=O)c2ccco2)OCO4)cc1 (configuration not stated)	0	/	/	/	/	/
NC(=O)C1CCN(C(=O)c2ccc3c(=O)n(Cc4ccco4)c(SCC(=O)c4ccc(F)cc4)nc3c2)CC1	/	8	27	-3	7	/
SMILES	MPTP block	TIM10 inh	Mdm2 MdmX PPI	tim23-1 inh	tim10-1 inh	Rh123 counter	others
Cn1nc(C(C)(C)C)cc1NC(=O)Nc1cc(Cl)cc(Cl)c1	84*	16	35	23	38	73*
CCC(C)c1ccccc1N=Cc1ccc2c(c1)OCO2 (configuration not stated)	71*	0	5	10	14	2	MPTP abs DR=>100;MPTP cs DR=>80
Brc1ccccc1OCCCCn1cnc2ccccc21	85*	15	-34	11	36	90*
O=c1[nH][nH]c2c1[C@H](c1ccc(Cl)cc1)O[C@H](C1CCCC1)C2	0	/	/	/	/	/
COc1ccc(NC(=S)Nc2cccc(S(=O)(=O)N3CCCCC3)c2)cc1	68*	6	-8	10	17	88*
COc1ccccc1-c1csc(NC(=O)c2cc(-c3cccs3)nc3ccccc23)n1	2	16	14	17	30	/
Nn1c(-c2ccc(F)cc2)nc2ccccc2c1=O	-1	9	18	15	15	/
CCCC(=O)N1CCCC1(C)C(=O)NCc1ccc(SC)cc1 (configuration not stated)	0	/	/	/	/	/
NC1=NC[C@H](Cc2ccc(O)cc2)N1CCC12CC3CC(CC(C3)C1)C2	50*	2	21	13	14	1
CN1CCC(N(C)C(=O)c2cc(-c3ccc(F)cc3)nc3ccccc23)CC1	1	-4	21	-8	-11	/
COc1cc(C2C(C#N)=C(N)OC3=C2C(=O)CC(C)(C)C3)cc([N+](=O)[O-])c1O (configuration not stated)	2	5	8	15	-4	/
C[C@@H]1CN([C@@H](C)CO)C(=O)CCCn2nncc2CO[C@@H]1CN(C)C(=O)Nc1ccc(N2CCN(C)CC2)cc1	-1	/	/	/	/	/
O=C(Nc1cc(S(=O)(=O)N2CCCCC2)ccc1O)c1ccccc1NS(=O)(=O)c1ccc(F)c(F)c1	91*	8	8	23	14	65*
COC(=O)c1cc(CSc2nc3ccccc3[nH]2)oc1C	82*	-2	-108	26	14	40*
Cc1c(C(=O)Nc2nc3ccccc3[nH]2)oc2ccc(Br)cc12	4	8	5	13	8	/
O=C(N/N=C/c1ccc[nH]1)c1ccccc1OCc1ccccc1Cl	0	18	3	45	28	/
N=NC(=O)c1ccccc1Nc1c(O)[nH]c2ccccc12	-1	/	/	/	/	/
CCOC(=O)N1CCN(Cc2cc(=O)oc3ccc4ccccc4c23)CC1	-2	25	7	35	30	/
Cc1cc(O)c(-c2cc(C(=O)Nc3cccnc3)[nH]n2)cc1C	5	-13	-314	0	6	/
Cc1cc(C(F)(F)F)c(C#N)c(SCC(=O)Nc2nc3cc(Br)ccc3s2)n1	87*	19	39	34	21	12	MPTP abs DR=16*;MPTP cs DR=3.2*
CC1CN(C(=O)COC(=O)/C=C/c2ccccc2)CC(C)O1 (configuration not stated)	0	/	/	/	/	/
O=S(=O)(N[C@H]1C[C@@H](NS(=O)(=O)OCC(Cl)(Cl)Cl)C2CCCCC21)OCC(Cl)(Cl)Cl (some centres not stated)	64*	/	/	/	/	91*
COc1ccc(N2C(=O)[C@H]3CCC=C[C@H]3[C@@H]2c2ccccc2Br)cc1	0	13	20	45	26	/

Source: PubChem (Sanford-Burnham Center for Chemical Genomics)
